# This is a sample that favours compounds with a hit; in the whole collection about 1.9% have one here.
# PLCg1 inh: inhibitors of human phospholipase C gamma1; purified PLC-gamma1, fluorogenic substrate, fluorescence; 370,000 compounds, 0.84% hits; inhibition, % at 12.2 µM; P19174
# MsrA inhibitor: inhibits bovine methionine sulfoxide reductase A; purified bovine MsrA, absorbance read-out; 360,000 compounds, 0.75% hits; inhibition, % at 15.5 µM; in the data active = inhibition above about 4.5%;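 note: 0% = vehicle wells with enzyme and 100% = reference inhibitor wells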
# PLC-beta3 inh: blocks human PLC-beta3 enzyme activity; Purified PLC-beta3, fluorogenic substrate, fluorescence; inhibition, % at 12.2 µM; 370,000 compounds, 0.18% hits; AID 720704; in the data active = inhibition above about 11%;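 note: 0% = median of compound wells on plate and 100% = full blocker control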
# Target sequence (Q01970 whole entry, looked up): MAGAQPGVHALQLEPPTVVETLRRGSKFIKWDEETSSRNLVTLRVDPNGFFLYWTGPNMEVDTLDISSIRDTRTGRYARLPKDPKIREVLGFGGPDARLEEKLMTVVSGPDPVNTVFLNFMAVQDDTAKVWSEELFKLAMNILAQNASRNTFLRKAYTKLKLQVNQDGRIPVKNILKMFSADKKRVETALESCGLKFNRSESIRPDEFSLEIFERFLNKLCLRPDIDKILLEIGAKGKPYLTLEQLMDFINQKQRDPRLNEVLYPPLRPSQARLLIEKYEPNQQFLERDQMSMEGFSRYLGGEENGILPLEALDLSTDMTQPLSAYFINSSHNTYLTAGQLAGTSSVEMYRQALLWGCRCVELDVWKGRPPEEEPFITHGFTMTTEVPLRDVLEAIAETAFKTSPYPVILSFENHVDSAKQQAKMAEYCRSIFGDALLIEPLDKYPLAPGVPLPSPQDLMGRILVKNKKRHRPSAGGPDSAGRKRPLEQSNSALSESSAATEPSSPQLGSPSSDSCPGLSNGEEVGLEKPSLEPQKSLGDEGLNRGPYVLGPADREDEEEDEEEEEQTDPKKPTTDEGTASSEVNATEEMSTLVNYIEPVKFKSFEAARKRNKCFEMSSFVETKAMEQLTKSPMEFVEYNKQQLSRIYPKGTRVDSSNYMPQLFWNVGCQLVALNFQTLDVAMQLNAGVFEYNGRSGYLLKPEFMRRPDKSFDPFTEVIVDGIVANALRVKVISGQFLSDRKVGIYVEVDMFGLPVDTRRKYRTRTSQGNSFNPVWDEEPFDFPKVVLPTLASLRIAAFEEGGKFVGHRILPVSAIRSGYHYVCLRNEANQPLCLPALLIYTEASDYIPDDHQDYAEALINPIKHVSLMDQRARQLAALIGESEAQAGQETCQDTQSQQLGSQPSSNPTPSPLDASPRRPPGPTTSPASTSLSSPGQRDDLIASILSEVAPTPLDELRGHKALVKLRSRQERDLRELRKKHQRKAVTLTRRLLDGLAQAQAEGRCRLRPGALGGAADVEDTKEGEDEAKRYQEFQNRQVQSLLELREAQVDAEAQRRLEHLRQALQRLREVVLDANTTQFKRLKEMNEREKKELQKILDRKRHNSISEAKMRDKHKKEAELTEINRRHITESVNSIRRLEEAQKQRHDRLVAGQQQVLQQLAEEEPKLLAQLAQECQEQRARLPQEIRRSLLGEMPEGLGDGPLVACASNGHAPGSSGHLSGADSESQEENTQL
# bovine MsrA act: activators of bovine methionine sulfoxide reductase A. purified bovine MsrA, absorbance read-out. activation, % at 10.6 µM. 360,000 compounds, 0.3% hits. AID 602163; in the data active = activation above about 7.5%;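 note: 0% = vehicle and 100% = reference activator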
# MsrA inh confirm: bovine MsrA inhibition, confirmed; shares compounds with MsrA inhibitor; inhibition, % at 15.5 µM; 2,300 compounds, 41% hits; purified bovine MsrA, absorbance read-out; in the data active = inhibition above about 4.5%;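 note: coupled to thioredoxin reductase with NADPH and selenocystamine and DMSO as substrate; 0% = vehicle only and 100% = full effect of reference inhibitor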
# PLCg1 ctr: inhibits human PLC-gamma1 in PLC-beta3 counter-screen | shares compounds with PLCg1 inh | purified PLC-gamma1, fluorogenic substrate, fluorescence | inhibition, % at 12.3 µM | 3,300 compounds, 3.1% hits
# PLCbeta3 conf: human PLC-beta3 inhibition, confirmation; AID 743261; shares compounds with PLCg1 inh; 3,300 compounds, 1% hits; inhibition, % at 12.3 µM; purified PLC-beta3, fluorogenic substrate fluorescence; in the data active = inhibition above about 11%
# Active calls of the source: *; i = inactive; . = no result shown; ! = repeats disagree. Cut-off read from the data, not from the text of the source, unless noted: active = inhibition above about 9.5%; inactive = the rest.
SMILES,PLCg1 inh,MsrA inhibitor,PLC-beta3 inh,bovine MsrA act,MsrA inh confirm,others
CC(=O)NC(Cc1ccc(N(CCCl)CCCl)cc1)C(=O)O (stereo not given),1,1,-3,-11,.,
O=C(COc1ccccc1)N1CCN(Cc2c[nH]c3ccccc23)CC1,11*,-1,-1,1,.,PLCg1 ctr=-4;PLCbeta3 conf=-1
CCC1(CC)C(=O)NC(=O)N(CCc2ccccn2)C1=O,-1,-1,0,-3,.,
CC1CN(C)C(C)(C)CC1(O)c1ccccc1 (stereo not given),-1,0,1,-2,.,
Nc1cc(Cl)cc(Cl)c1,4,0,5,0,.,
CC(=NCc1ccco1)c1c(O)n(C)c(=O)n(C)c1=O,10*,-2,4,-3,.,PLCg1 ctr=-2;PLCbeta3 conf=-1
O=C1NC(=O)N(Cc2cccs2)C(=O)/C1=C/c1ccc(N2CCOCC2)cc1,-2,4.7*,-12,-8,3,
N#Cc1ccc(NC(=S)N2Cc3ccccc3-n3nncc3C2)cc1,1,-1,4,-3,.,
COc1ccc(CCNCc2ccccc2F)cc1,2,0,1,-2,.,
COC(=O)C1=C(c2ccc(OC(F)(F)F)cc2)C[C@@H]2CC[C@H]1N2C(=O)N1CCCC1,12*,0,4,-5,.,PLCg1 ctr=-4;PLCbeta3 conf=-2
Cc1cc(Cl)nc(N)n1,13*,0,7,3,.,PLCg1 ctr=-4;PLCbeta3 conf=3
O=c1[nH]cnc2nc(-c3ccc(N(CCCl)CCCl)cc3)[nH]c12,-493,5.1*,i,-3,2,
COc1cc2c(cc1O)C[C@H]1c3c(cc(O)c(OC)c3-2)CCN1C,-19,21*,-22,-4,9.2*,
O=C1CN=C(c2ccccc2)c2ccccc2N1Cc1ccc(C(F)(F)F)cc1,-1,0,1,-5,.,
CC1=CC(=C2C(=O)NC(=O)NC2=O)C=C(C(F)(F)F)N1C(C)C,-3,4.9*,-9,-5,2,
C=CCN1C[C@H](C)N(C(c2ccc(C(=O)N(CC)CC)cc2)c2cccc(OC)c2)CC1C (stereo not given in full),-1,0,2,.,.,
COC(=O)C1=C(c2c(C)noc2C)C[C@@H]2CC[C@H]1N2C(=O)N1CCC(O)(c2ccc(Cl)cc2)CC1,-3,3,0,0,.,
O=C(CF)N(O)c1ccc(C=Cc2ccccc2)cc1,-19,2,-25,-4,.,
CC1=CC(=C2C(=O)NC(=O)NC2=O)C=C(C(F)(F)F)N1Cc1ccccc1,-4,-1,-4,-8,.,
CN(C)CP(=O)(O)CN(C)C=O,8,1,12*,6,.,PLCg1 ctr=-1;PLCbeta3 conf=2
CN1CCN(CCC(C#N)(c2ccccc2)c2ccccc2)CC1,11*,2,12*,-3,.,PLCg1 ctr=9;PLCbeta3 conf=1
O=C1Nc2ccccc2/C1=C/c1cnc[nH]1,2,6.4*,0,-3,4,
COc1cc(/C=C2\C(=O)NC(=O)N(CCc3ccc(F)cc3)C2=O)ccc1O,-8,7.6*,-12,-13,4,
O=c1[nH]c(O)c(C=Nc2ccc(Cl)c(C(F)(F)F)c2)c(=O)[nH]1,-10,1,-14,-2,.,
Nc1ccc2ccc3cccc[n+]3c2c1,i,2,i,-5,.,
SMILES,PLCg1 inh,MsrA inhibitor,PLC-beta3 inh,bovine MsrA act,MsrA inh confirm,others
CCN1CCC2(CC1)NC(CO)(CO)CO2,11*,-1,0,0,.,PLCg1 ctr=-3;PLCbeta3 conf=-1
CSc1nc(N)c(N=Nc2ccc([As](=O)(O)O)cc2)c(=O)[nH]1,-1,82*,-6,-6,86*,
COc1ccc(N=Nc2c(O)[nH]c(=S)[nH]c2=O)cc1,0,0,-2,-4,.,
C[n+]1c(-c2ccccc2)c2cc(N)ccc2c2ccc(N)cc21,-137,44*,-187,4,34*,
CCCCC(=O)N/N=C/c1c(O)n(Cc2ccco2)c(=O)[nH]c1=O,-5,2,-8,-2,.,
CCc1ccc(-n2c(O)c(/C=N/NC(=O)c3ccncc3)c(=O)[nH]c2=O)cc1,-48,4.7*,-54,-6,4.6*,
COc1ccc(-c2ccc3c(c2)CN(c2cccc(Cl)c2)Cc2cnnn2-3)cc1,13*,-2,-4,0,.,PLCg1 ctr=-4;PLCbeta3 conf=-10
COC1=C(C)C(=O)O[C@]12C(=O)C(C)=C1CCCCN3[C@H]([C@@H]4C[C@H](C)C(=O)O4)CC[C@]132,-2,-1,-1,-3,.,
CCN(CC)C1=NC(=[N+](CC)CC)c2ccccc21,-13,-1,-18,-4,.,
Clc1cccc(N2Cc3cc(N4CCOCC4)ccc3-n3nncc3C2)c1,-1,-1,-4,-3,.,
Cc1oc(-c2ccccc2Cl)nc1CN1C(=O)CN=C(c2ccccc2)c2ccccc21,9.6*,0,11*,-1,.,PLCg1 ctr=-6;PLCbeta3 conf=-6
COc1ccc2nc3c(C)n(C)ccc-3c2c1,-246,1,-337,5,.,
COC(=O)[C@H]1C[C@@]2(C)c3ccccc3N[C@H]2N1,1,.,4,.,.,
COc1ccc(-c2cc(=NCCCCCC(=O)O)c3cc(C)ccc3o2)cc1,i,6.3*,i,-8,7.0*!,
CN1C(=O)C(c2ccccc2)C(=O)N(C)C1=O,5,1,-1,-2,.,
COc1ccc2c(C)c(CC(=O)N3C[C@H]4C[C@@H](C3)c3cccc(=O)n3C4)c(=O)oc2c1C,-282,4.9*,-360,-4,2,
CC(C)(C)NC(=O)CN1C(=O)[C@@H](Cc2c[nH]c3ccccc23)N=C(c2ccccc2)c2ccccc21,1,.,1,.,.,
S=P(Nn1cnnc1)(c1ccc(Br)cc1)c1ccc(Br)cc1,0,3,0,-2,.,
COc1cc(C(=O)NN=Cc2ccc(N(CCCl)CCCl)cc2)cc(OC)c1OC,-306,5.2*,-412,-6,4,
CCOP(=O)(Nc1ccc2c(c1)C(=NNC(N)=S)c1ccccc1-2)OCC,-6,15*,-9,-1,11*,
CCC(=NCc1ccco1)c1c(O)n(C)c(=O)n(C)c1=O,2,1,-8,-4,.,
COC(=O)C(C)NC(=S)N1CC2C[C@@H](C1)Cn1c2cccc1=O (stereo not given in full),2,-2,-2,-7,.,
N/C(=N\N=C/c1ccc(-c2ccc(O)c(C(=O)O)c2)o1)N[N+](=O)[O-],-347,5.2*,-449,-4,4.7*,
CC(=O)CC(=O)C1C(=O)N(C)C(=O)N(C)C1=O,11*,0,3,-8,.,PLCg1 ctr=-2;PLCbeta3 conf=1
CCC1(CCCC(=O)c2ccc(F)cc2)C(=O)NC(=S)NC1=O,1,-2,2,1,.,
CC(=O)Nc1ccc(N=Cc2c(O)n(Cc3ccco3)c(=O)[nH]c2=O)cc1,-22,5.2*,-37,-4,6.0*,
CCOC(=O)[C@]12Cc3ccc4ccccc4c3[C@H]1N(Cc1ccccc1)C(=O)c1ccccc12,11*,1,1,-1,.,PLCg1 ctr=-7;PLCbeta3 conf=-3
CN(C)c1ccc(C=C2C(=O)NC(=S)NC2=O)cc1[N+](=O)[O-],0,7.3*,-4,-8,3,
CCOC(=O)C1=CC(=C2C(=O)N(CC)C(=S)N(CC)C2=O)c2ccccc2O1,-22,4,-25,.,.,
